Data taken from PubChem BioAssay (NCI).
About 83,000 compounds went through this panel and 20% of them were active in at least one assay; those are over-represented in the sample as a whole.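 Values shown are percent growth following 48 h exposure of cells in 96-well plates to a single concentration of compound; below 10 was considered active.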 Values without a mark were called inactive. The source made the active and inactive calls.

Tests used:
Test in all cases: NCI-60 one-dose screen, 48 h (100 = growth as untreated, 0 = no growth, -100 = all killed)
Settings in all cases: 10 µM unless noted
SK-MEL-2 melanoma = tested on: SK-MEL-2 melanoma
EKVX NSCLC = tested on: EKVX NSCLC
SN12C renal = tested on: SN12C renal
UO-31 renal = tested on: UO-31 renal
TK-10 renal = tested on: TK-10 renal
ACHN renal = tested on: ACHN renal
CAKI-1 renal = tested on: CAKI-1 renal
A498 renal = tested on: A498 renal
CCRF-CEM leukemia = tested on: CCRF-CEM leukemia
MOLT-4 leukemia = tested on: MOLT-4 leukemia
SR leukemia = tested on: SR leukemia
RPMI-8226 leukemia = tested on: RPMI-8226 leukemia
OVCAR-8 ovarian = tested on: OVCAR-8 ovarian
OVCAR-5 ovarian = tested on: OVCAR-5 ovarian
OVCAR-4 ovarian = tested on: OVCAR-4 ovarian
SK-OV-3 ovarian = tested on: SK-OV-3 ovarian
IGROV1 ovarian = tested on: IGROV1 ovarian
OVCAR-3 ovarian = tested on: OVCAR-3 ovarian
HS 578T breast = tested on: HS 578T breast
NCI/ADR-RES ovarian = tested on: NCI/ADR-RES ovarian

Row | Structure (SMILES) | growth (SK-MEL-2 melanoma) | growth (EKVX NSCLC) | growth (SN12C renal) | growth (UO-31 renal) | growth (TK-10 renal) | growth (ACHN renal) | growth (CAKI-1 renal) | growth (A498 renal) | growth (CCRF-CEM leukemia) | growth (MOLT-4 leukemia) | growth (SR leukemia) | growth (RPMI-8226 leukemia) | growth (OVCAR-8 ovarian) | growth (OVCAR-5 ovarian) | growth (OVCAR-4 ovarian) | growth (SK-OV-3 ovarian) | growth (IGROV1 ovarian) | growth (OVCAR-3 ovarian) | growth (HS 578T breast) | growth (NCI/ADR-RES ovarian)
1 | O=C1CS/C(=N\Nc2cc(=O)[nH]c3ccccc23)N1c1ccccc1 | 100% | 87.3% | 94.1% | 69.7% | 111% | 93.6% | 81.3% | 81.7% | 86.2% | 98.8% | 77.9% | 88.4% | 94% | 95.6% | 97% | 107% | 89.1% | 99.8% | 97.1% | 
2 | c1coc(CNc2ccnc(Nc3ccc(OCCN4CCCCC4)cc3)n2)c1 | 104% | 95.1% | 78% | 71.2% | 107% | 100% | 92.3% | 59.8% | 81.4% | 81.1% | 61.5% | 71.1% | -5.87% (active) | 97% | 87.6% | 103% | 98.1% | 90.1% | 80.9% | 104%
3 | COc1cccc(-c2nc3sccn3c2-c2ccnc(NCCCNS(=O)(=O)c3ccc(F)cc3)c2)c1 | 21.2% | 36.5% | 29.9% | 6.81% (active) | 80.4% | 22.6% | 23.9% | 48.7% | 10.6% | 10.9% | 45.2% | -25.1% (active) | 16% | 83.6% | 30.2% | 74.8% | 29.7% | 35.8% | 63.7% | 
4 | CCCCCCCCCCCCCCCCCCNC(=O)[C@H]1CSC(c2cccs2)N1 (stereo partly drawn) | -86.7% (active) | 3.9% (active) | -84.2% (active) | 45.6% | 29.9% | 67.9% | -0.0289% (active) | 68.1% | -33.4% (active) | 3.87% (active) | -41.2% (active) | -51.1% (active) | -23% (active) | -54.1% (active) | 42.2% | 39.7% | 2.04% (active) | -17.3% (active) | -31.7% (active) | -45.3% (active)
5 | CCc1ccc(-c2ccc(=O)n(-c3ccc(S(N)(=O)=O)cc3)n2)cc1 | 1.5% (active) | 69.1% | 58.4% | 38.4% | 76.8% | 60.3% | 36.7% | 40.3% | 27.9% | 16% | -11.9% (active) | -29.9% (active) | 51.2% | 91.6% | 74.5% | 49.5% | -5.72% (active) | -56.8% (active) | 28.6% | 1% (active)
6 | CN(C)c1nc2c(N)ncnc2n1C1OC(CO)C(O)C1O (stereo not drawn) | 99.4% | 112% | 104% | 79.5% | 107% | 99.4% | 99.3% | 114% | 105% | 111% | 99% | 92.1% | 107% | 97.6% | 123% | 116% | 111% | 108% | 106% | 114%
7 | FC(F)(F)c1ccccc1-c1cn2c(ccc3ccccc32)n1 | 51.8% | 88.5% | 88.3% | 61.1% | 125% | 82.3% | 58.7% | 81.6% | 78.6% | 107% | 42.4% | 98.6% | 93.7% | 103% | 95.2% | 80.5% | 73.1% | 88.3% | 71.4% | 61.9%
8 | COc1cccc(CC(C)=C(c2ccc(OCCN3CCCCC3)cc2)c2ccc(OCCN3CCCCC3)cc2)c1 | -65.4% (active) | 18% | -42.3% (active) | -92.2% (active) | 32.5% | -88.4% (active) | -46.8% (active) | 8.39% (active) | -31.8% (active) | -34.3% (active) | -41.2% (active) | -45.8% (active) | -50.3% (active) | 24% | -49% (active) | 76.9% | -10.5% (active) | -40.7% (active) | -50% (active) | -13.3% (active)
9 | O=[N+]([O-])c1cc(S(=O)(=O)Oc2ccccc2)ccc1Cl | 87.5% | 65% | 29.6% | -87.7% (active) | 52.3% | 37.6% | -89.4% (active) | 96.7% | -22.1% (active) | 19.4% | 1.34% (active) | 17% | 40.7% | 66.8% | -28.4% (active) | 102% | -78.2% (active) | -94.7% (active) | -7.12% (active) | 46.6%
10 | CCNc1nc(S(=O)(=O)CC)nc2ccccc12 | 94.6% | 95% | 101% | 82.4% | 112% | 86.1% | 72.8% | 113% | 86.6% | 91% | 84.5% | 87.5% | 99.8% | 104% | 99.7% | 96.6% | 104% | 98% | 93.6% | 111%
11 | CCOC(=O)CC(=O)OC | 107% | 99.1% | 108% | 90.4% | 106% | 107% | 91.2% | 92.2% | 97.5% | 83.3% | 76.7% | 97.4% | 103% | 101% | 100% | 101% | 111% | 123% | 114% | 113%
12 | Cc1ccc(S(=O)(=O)NCCNc2nccc(-c3c(-c4cccc(N)c4)nc4sccn34)n2)cc1 | 109% | 83.5% | 81% | 70.9% | 116% | 86.4% | 81.8% | 92.4% | 95.8% | 88% | 95.9% | 74.7% | 91.4% | 123% | 58.8% | 103% | 86.6% | 87.4% | 99.5% | 90.8%
13 | CC(=O)Nc1ccc(/C=C/C(=O)c2ccccc2)cc1 | 107% | 112% | 87.5% | 71.3% | 110% | 95.3% | 104% | 73.4% | 31% | 75.5% | 3.34% (active) | -8.05% (active) | 98.4% | 113% | 106% | 101% | 43% | 57.6% | 81.7% | 103%
14 | C=C1CC2(OC1=O)C(=O)N(CCCN1C(=O)C3(CC(=C)C(=O)O3)c3ccccc31)c1ccccc12 (stereo not drawn) | 52.8% | 69.9% | -38.6% (active) | -39.3% (active) | -9.34% (active) | -17.9% (active) | -7.27% (active) | 70.4% | -13.8% (active) | 1.03% (active) | 3.74% (active) | -33.3% (active) | 11.6% | 21.9% | 25.2% | 111% | 35% | -13% (active) | 58.2% | 50%
15 | N#C/C(=C1C=C/C(=N/O)C(Cl)=C/1)c1ccc(Cl)cc1 | 95.1% | 93.6% | 66.6% | 44.9% | 51.2% | 67.3% | 34% | 88.1% | 7.1% (active) | 65.9% | 78.5% | 20.7% | 66.3% | 129% | 88.9% | 121% | 45.4% | 31.7% | 87.7% | 63.1%
